According to PubChem BioAssay AID1159580 (chemical genetic matrix, 2015):
Where “and” joins values, the source holds several entries; their conditions need not be identical. Equal entries are not always repeated. Hit rate of the full screen: of about 5,500 compounds, about 2,000 (36%) were called active. Inconclusive results (about 18%) are left out. Rule as the data show it: active = normalized growth mostly below about 0.91 (no sharp cut-off); inconclusive = no clear call, values can overlap the other calls; inactive = mostly above about 0.92. Some of the results follow.

Experiment: chemical genetic growth profiling, strain panel (AID 1159580);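 also: tested at 20 µM; growth read once vehicle control cultures reached saturation at 30 °C; 1 = growth at the plate median or of vehicle wells; lower values mean less growth of the strain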
Settings: S. cerevisiae deletion strains, growth OD

Measured: normalized growth

CC(C)(C)CC(C)(C)c1ccc(O)c(Cc2ccc(Cl)cc2Cl)c1
inactive: locus YAL021C, strain ccr4, hits give low values 1 | locus YAL026C, strain drs2, hits give low values 1.03 | locus YAL030W, strain snc1, hits give low values 1.01 | locus YBL061C, strain skt5, hits give low values 1.01 | locus YBR009C, strain hhf1, hits give low values 0.995 | locus YBR021W, strain FUR4, hits give low values 0.993 | locus YBR023C, strain chs3, hits give low values 1.02 | locus YBR171W, strain sec66, hits give low values 1.02 | locus YBR229C, strain ROT2, hits give low values 1.01 | locus YBR231C, strain swc5, hits give low values 1.01 | locus YBR279W, strain paf1, hits give low values 1.02 | locus YCL011C, strain gbp2, hits give low values 1.01 | locus YCL016C, strain dcc1, hits give low values 1.01 | locus YCL029C, strain bik1, hits give low values 1.02 | locus YCL061C, strain MRC1, hits give low values 1.02 | locus YCL069W, strain vba3, hits give low values 1.03 | locus YCR088W, strain abp1, hits give low values 1.02 | locus YDL005C, strain med2, hits give low values 1.03 | locus YDL035C, strain GPR1, hits give low values 1.01 | locus YDL040C, strain nat1, hits give low values 1 | locus YDL074C, strain BRE1, hits give low values 1.01 | locus YDL101C, strain DUN1, hits give low values 1 | locus YDL134C, strain PPH21, hits give low values 1 | locus YDL185W, strain tfp1, hits give low values 1.01 | locus YDL192W, strain arf1, hits give low values 1.01 | locus YDR001C, strain nth1, hits give low values 1.02 | locus YDR069C, strain doa4, hits give low values 1.02 | locus YDR101C, strain arx1, hits give low values 0.997 | locus YDR137W, strain rgp1, hits give low values 1.03 | locus YDR159W, strain sac3, hits give low values 1.02 | locus YDR162C, strain NBP2, hits give low values 1 | locus YDR195W, strain ref2 1.08 | locus YDR297W, strain sur2, hits give low values 1.01 | locus YDR318W, strain mcm21, hits give low values 1.01 | locus YDR334W, strain swr1, hits give low values 1.04 | locus YDR335W, strain msn5, hits give low values 1.04 | locus YDR388W, hits give low values 1.01 | locus YDR392W, strain spt3, hits give low values 0.894 | locus YDR502C, strain sam2, hits give low values 1.02 | locus YEL003W, strain gim4, hits give low values 1.02 | locus YEL037C, strain rad23, hits give low values 1.02 | locus YEL061C, strain CIN8 (second series), hits give low values 1.03 | locus YEL061C, strain CIN8, hits give low values 1 | locus YER015W, strain faa2, hits give low values 1.01 | locus YER016W, strain bim1, hits give low values 1.03 | locus YER110C, hits give low values 1.02 | locus YER111C, strain swi4, hits give low values 1.05 | locus YER155C, strain BEM2 (second series), hits give low values 1.08 | locus YER155C, strain BEM2, hits give low values 0.998 | locus YER167W, strain BCK2, hits give low values 1 | locus YFR010W, strain ubp6, hits give low values 1.02 | locus YGL078C, strain dbp3, hits give low values 1.02 | locus YGL086W, strain mad1, hits give low values 1.01 | locus YGL167C, strain pmr1, hits give low values 1.02 | locus YGL173C, strain kem1, hits give low values 1.02 | locus YGL227W, strain vid30, hits give low values 1.02 | locus YGL240W, strain doc1, hits give low values 1.03 | locus YGL248W, strain PDE1, hits give low values 1 | locus YGL253W, strain hxk2, hits give low values 1.03 | locus YGR078C, strain PAC10, hits give low values 0.997 | locus YGR135W, strain pre9, hits give low values 1.01 | locus YGR229C, strain SMI1, hits give low values 0.992 | locus YGR252W, strain gcn5, hits give low values 1.04 | locus YHR013C, strain ard1, hits give low values 1.02 | locus YHR027C, strain rpn1, hits give low values 1.02 | locus YHR030C, strain SLT2, hits give low values 1 and 1.03 | locus YHR079C, strain IRE1 (second series), hits give low values 1.01 | locus YHR079C, strain IRE1, hits give low values 1.05 | locus YHR094C, strain hxt1, hits give low values 1.01 | locus YHR129C, strain ARP1, hits give low values 1.01 | locus YHR142W, strain chs7, hits give low values 1.02 | locus YHR200W, strain rpn10, hits give low values 1.01 | locus YIL066C, strain RNR3, hits give low values 1.01 | locus YIL073C, strain SPO22, hits give low values 1.04 | locus YIL125W, strain kgd1, hits give low values 1.02 | locus YIR030C, strain dcg1, hits give low values 1.02 | locus YJL092W, strain hpr5, hits give low values 1.02 | locus YJL095W, strain BCK1 (second series), hits give low values 1.01 | locus YJL095W, strain BCK1, hits give low values 1.01 and 1.04 | locus YJL115W, strain asf1, hits give low values 1.04 | locus YJL129C, strain trk1, hits give low values 0.981 | locus YJL134W, strain LCB3, hits give low values 1.01 | locus YJL154C, strain vps35, hits give low values 1.02 | locus YJL164C, strain tpk1, hits give low values 0.994 | locus YJL166W, strain qcr8, hits give low values 1.02 | locus YJL168C, strain set2, hits give low values 1.01 | locus YJL187C, strain SWE1 (second series), hits give low values 1.01 | locus YJL187C, strain SWE1, hits give low values 1.01 | locus YJR043C, strain POL32, hits give low values 1.01 | locus YJR066W, strain TOR1, hits give low values 0.925
